The full list was thinned out, with hits kept by preference.
Shiga inhibitor – Shiga toxin inhibition | Vero cells, Shiga toxin protein synthesis inhibition reporter | inhibition, % at 38.7 µM | AID 2315 | 290,000 tested, 9.2% active; in the data active = inhibition mostly above about 28%, no sharp cut-off; inactive = mostly below about 43%; note: 0% is about no effect
AmpC inh no detg – AmpC beta-lactamase inhibition without detergent; P00811; AmpC nitrocefin hydrolysis, absorbance 480 nm, 0.0001% Triton; Potency, µM (titrated, usually from 57.1 µM), for inactives: top-dose activity change, negative = inhibition, most hits filed as inhibitors; 330,000 tested, 0.52% active; AID 485341;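 note: potency is the fitted concentration of half-maximal effect; plate controls were no compound for no effect and no enzyme for full effect; nearly all actives have a fitted effect of over 20% in size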
Target sequence (P00811 whole entry, looked up): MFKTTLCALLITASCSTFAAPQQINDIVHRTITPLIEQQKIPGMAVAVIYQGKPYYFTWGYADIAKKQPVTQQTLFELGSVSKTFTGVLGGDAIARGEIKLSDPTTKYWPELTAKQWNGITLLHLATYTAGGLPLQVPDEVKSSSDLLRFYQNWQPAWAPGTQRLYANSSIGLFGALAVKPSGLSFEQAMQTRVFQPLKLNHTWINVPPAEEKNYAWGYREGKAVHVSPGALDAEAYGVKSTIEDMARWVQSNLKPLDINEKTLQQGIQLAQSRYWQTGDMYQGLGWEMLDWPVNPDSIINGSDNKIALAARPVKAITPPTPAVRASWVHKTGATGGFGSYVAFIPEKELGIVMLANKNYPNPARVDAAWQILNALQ
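AmpC (5.3 nM in the dispensed reagent) in 20 mM phosphate pH 7.0 with 0.01% (detergent screen) or 0.0001% Triton X-100 was preincubated with compounds for 15 min at room temperature. Nitrocefin was then added from an 800 uM solution, and hydrolysis was followed at 480 nm.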
NS1 function inh – influenza NS1 inhibition; Potency, µM (titrated, usually from 46.1 µM), inactives show at the top dose activity, positive = more growth; 270,000 tested, 0.4% active; AID 2326; calls by dose curve; note: potency is the fitted concentration of half-maximal effect; actives are rising curves; nearly all actives have a fitted effect of over 50% in size
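Compounds were scored for reversing the slow growth caused by influenza A NS1 in S. cerevisiae, measured by optical density at 600 nm. Assay medium contained 2% galactose at pH 6.0; NS1-free yeast of the same strain were the positive control.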
Cycloheximide cs – counter-screen for Shiga toxin inhibitors: cycloheximide protein synthesis inhibition; cell reporter, cycloheximide protein synthesis inhibition counterscreen; max response, %; 300,000 tested, 12% active; AID 2314; in the data active = max response mostly above about 13%, no sharp cut-off; inactive = mostly below about 14%; note: read at 38.3 µM for the half of the compounds with a filed dose; 0% is about no effect
AmpC inh detg – blocks E. coli AmpC beta-lactamase in detergent assay | P00811 | AmpC hydrolysis of nitrocefin, absorbance 480 nm, 0.01% Triton | Potency, µM (top dose mostly 114 µM), inactives show at the top dose activity change, negative = inhibition, most hits filed as inhibitors | 370,000 tested, 0.041% active | AID 485294;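 note: potency is the fitted concentration of half-maximal effect; 0% = no-compound wells and -100% = no-enzyme wells; nearly all actives have a fitted effect of over 25% in size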
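AmpC (5.3 nM in the dispensed reagent) in 20 mM phosphate pH 7.0 with 0.01% (detergent screen) or 0.0001% Triton X-100 was preincubated with compounds for 15 min at room temperature. Nitrocefin was then added from an 800 uM solution, and hydrolysis was followed at 480 nm.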
The depositor's hits bear a star; u = inconclusive; x = not tested or not shown; + = active, no number; [ ] = dose if it differs, or a comment. Unless noted, calls come from the whole dose curve; as a rule, active = well fitted curve in the direction sought with a large enough effect; inconclusive = small, poorly fitted or top-dose-only effect, or another doubt; inactive = no such curve, though single readings can be large; an effect the other way counts as inactive or inconclusive.

SMILES	Shiga inhibitor	AmpC inh no detg	NS1 function inh	Cycloheximide cs	AmpC inh detg
O=C(NCCc1csc(-c2ccc(F)cc2)n1)c1cccc(F)c1	x	x	x	x	20%
COc1ccc(/C(N)=N/OC(=O)/C=C/c2ccccc2)cc1	30	-20%	x	19	2%
CN1C(=O)c2ccccc2Sc2ccc(NC(=O)N3CCN(c4ccccc4F)CC3)cc21	x	x	x	x	28%
COc1ccccc1-c1c(C)nn2c(N3CCC(C)CC3)cc(C)nc12	-6	-11%	-1%	-1	-2%
CCn1nnc(NC(=S)NC(=O)c2ccc(-c3cccc(Cl)c3)o2)n1	12	-34%	-40%	5	2%
COc1ccc(-c2nnc(Nc3ccc(CC(N)=O)cc3)c3ccccc23)cc1	-5	27%	6%	-1	-13%
COc1ccc(C2CC(c3cccs3)n3nc(N)nc3N2)cc1 (configuration not stated)	23*	-17%	-10%	7.4*	u
c1ccc2c(c1)CC(N1CCN(c3cccc4c3OCCO4)CC1)C2	3	x	u	6	x
CC1CCN(C(=O)COC(=O)c2ccccc2NC(=O)c2ccco2)CC1	101*	0%[2.29 µM]	-1%	44*	-1%
CCN1CCN(c2oc(/C=C/c3ccc(OC)c(OC)c3)nc2C#N)CC1	x	x	x	x	16%
Cc1nnc(SCc2ccc(Cl)cc2Cl)[nH]c1=O	22	-15%	-44%	12*	0%
CCn1c(=O)c(C(=O)NNC(=O)c2ccccc2)c(O)c2ccccc21	2	-25%	-68%	7	1%
Cc1ccc(C2/C(=C(/O)c3cnn(-c4ccccc4)c3C)C(=O)C(=O)N2CCCN2CCOCC2)o1 (configuration not stated)	54*	34%	10%	34*	-8%
CN(C)c1ccc(/C=N/NC(=O)CN(c2cccc(Cl)c2)S(C)(=O)=O)cc1Br	-17	-31%	6%	-1	3%
Cc1ccc(NC(=O)C2CC(=O)n3ncnc3N2)cc1C (configuration not stated)	2	-16%	x	3	-1%
CC(=O)Nc1cccc(NS(=O)(=O)c2c(C)noc2C)c1	x	-14%	x	x	x
CCN(CC)c1ccc(/C=N/NC(=O)CNC(=O)c2ccccn2)cc1	84	-29%	x	12	u
CCCCCCOc1ccc(OCC(O)CN2C(=O)NC(C)(C)C2=O)cc1 (configuration not stated)	175*	38%	10%	43*	-7%
CC(C)(C)C1CCC(=NNC(=S)NCc2ccccc2)CC1 (configuration not stated)	-8	-29%	x	11	-5%
N/C(=N\OC(=O)c1cccc2ccccc12)c1cccnc1	94*	-9%	-1%	42*	-7%
Cc1ccc(CNC(=O)c2ccc(Nc3nc4ccccc4n4nnnc34)cc2)cc1	x	x	x	x	-5%
CCOC(=O)N1CCc2c(sc3c2c(=O)n(CCc2ccccc2)c(=O)n3CC(=O)Nc2ccc(C)cc2)C1	x	x	x	x	10%
CCCCc1ccc(/C=C2\C(=O)c3ccccc3C(O)=C2C(=O)OCC)cc1	30*	-29%	-47%	16*	6%
CN1CCN(C(=O)COc2ccc(Oc3ccccc3)cc2)CC1	47	62%	-1%	6	-8%
Cc1ccc2nc(/C=C/c3cccc(F)c3)ccc2c1	90*	-28%	-6%	65*	u
SMILES	Shiga inhibitor	AmpC inh no detg	NS1 function inh	Cycloheximide cs	AmpC inh detg
O=C(NCCc1csc(-c2cccnc2)n1)c1cccc(Cl)c1	41	-19%	-4%	10	2%
N#C/C(=C/c1ccccc1)C(=O)NCc1ccccc1	-2	-36%	-31%	10	-7%
Nc1ccccc1-n1cccc1	13	-26%	1%	13*	-6%
CCSc1nnc(Nc2ccccc2)s1	90*	-24%	-17%	34*	-10%
CSc1cccc(NC(=O)c2sc3nc4n(c(=O)c3c2C)CCC4)c1	50*	120%	-19%	17*	-2%
CC(C)c1ccc(NC(=O)COc2ccc(F)cc2C(=O)c2cnn(-c3ccccc3)c2)cc1	120*	3%	u	73*	6%
COC(=O)c1ccc(CSc2nc3c(c(=O)[nH]2)CCC3)cc1	x	x	x	x	2%
CCCn1nnc(NC(=O)c2ccc([N+](=O)[O-])cc2Cl)n1	62*	-7%	1%	24*	6%
Cn1c(=O)n(CCOc2ccc(Cl)cc2Cl)c2ccccc21	-9	-3%	-2%	-1	-19%
COc1ccc(C(=O)Nc2sc(C)c(C)c2CN2CC(C)OC(C)C2)cc1 (configuration not stated)	68*	-14%	0%	31*	-8%
CCOc1ccc(NC(=O)CN2CCN(Cc3ccccc3)S2(=O)=O)cc1	x	x	x	x	-4%
NS(=O)(=O)c1ccc(CCNC(=O)c2ccco2)cc1	-5	-7%	x	8	u
O=c1oc2ccccc2cc1-c1cn2ccccc2n1	9	-20%	-5%	-1	5%
FC(F)(F)c1nnc2c(Sc3ccccc3)nc3ccccc3n12	-26	-28%	3%	28*	u
CCNc1nc(N)nc(-c2cc(Cl)ccc2O)n1	56*	-11%	-26%	49*	-7%
COc1ccc(-c2c(C)c3ccc(O)c(CN4CCCC(C)C4)c3oc2=O)cc1OC (configuration not stated)	x	x	x	x	-8%
O=C(NC1CCCCCC1)C1CCC(=O)N(Cc2ccccc2F)C1 (configuration not stated)	26	48%	-5%	27*	-9%
C[C@@H]1C[C@H]2[C@@H]3CCC4=CC(=O)C=C[C@]4(C)[C@@]3(Cl)[C@@H](O)C[C@]2(C)[C@@]1(OC(=O)c1ccco1)C(=O)CCl	x	-7%	x	x	u
Cc1ccc2c(c1)sc(-c1ccc(N(C)C)cc1)[n+]2C	+	-1%	-72%	77*	-4%
Clc1ccc(SCc2cn3ccccc3n2)cc1	54*	-21%[11.4 µM]	x	37*	u
Clc1c2c(nc3ccccc13)CCC2	-6	-10%	2%	-2	-23%
Nc1ccccc1SCc1cn2ccccc2n1	55*	-16%	-6%	68*	-10%
Cc1ccsc1/C=N/Nc1ncnc2nc[nH]c12	85*	-21%	x	42*	-9%
COc1ccc(NC(=O)/C(C#N)=C\c2ccc(-c3cccc(C(=O)O)c3C)o2)cc1	35*	-3%	2%	21*	-6%
O=C(/C=C/c1ccccc1Cl)NCc1ccco1	63*	-14%	-82%	43*	-10%
Clc1ccc(-c2nc(-c3ccccn3)no2)cc1Cl	77*	-12%	-4%	66*	-15%
CC(C)Oc1ccc(C(=O)Nc2ccc3oc(-c4ccncc4)nc3c2)cc1	x	x	x	x	-5%
CC(C)(C)c1ccc(/C=N/NC(=O)C2CCCC2)cc1	133*	-27%	-39%	51*	-5%
Cc1ccc(NC(=O)Nc2nnc(Cc3ccc([N+](=O)[O-])cc3)s2)cc1C	31	-39%	0%	18*	-6%
Cc1ccc(-n2nnnc2SCC(=O)NC(=O)Nc2ccc3c(c2)OCCO3)cc1	75*	-33%	-31%	23*	-13%
